Rows were chosen to be rich in hits. Some 3.1% of all compounds tested hit in one or more screens of this group.
TSHR antagonist: blocks TSH signaling through the human TSH receptor | AID 504810 | TSHR-expressing cells, TSH-stimulated cAMP HTRF, 2 h; hits give low values | 0.2% of 330,000 active | activity change, negative = inhibition, % at 11.5 µM | P16473;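 active means activity change below a set negative limit, meaning inhibition stronger than a set level, cut at about -70% in these data; inconclusive means activity change between two set negative limits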; further: on the % scale 0 is the no-effect control and ±100 the full control effect
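Inhibition of cAMP made by TSHR-expressing cells under TSH stimulation (4nM final, EC80; 2 h, 37 deg C) is quantified with a one-step lysis HTRF kit, anti-cAMP cryptate versus cAMP-d2.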
PLK1 PBD block: blocks phosphopeptide binding to human PLK1 polo-box domain | P53350 | Plk1 PBD binding of FITC phosphopeptide, fluorescence polarization | Potency, µM, inactives show max response, negative = inhibition, hits mostly inhibitors | 2.8% of 360,000 active; further: potency means the concentration at half of the fitted maximal effect; series mostly up to about 57 µM; on the % scale 0 is the no-effect control and ±100 the full control effect; nearly all actives have a fitted effect of over 65% in size
VDR inhibitor: blocks the human vitamin D receptor. Potency, µM, for inactives: max response, negative = inhibition, usual class: inhibitors. VDR-SRC2-3 peptide fluorescence polarization, 2 h. P11473. 0.93% of 400,000 active; further: potency means the concentration at half of the fitted maximal effect; on the % scale 0 is the no-effect control and ±100 the full control effect
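The screen uses fluorescence polarization to detect compounds that interfere with recruitment of the SRC2-3 coactivator peptide to VDR; plates are read after 2 h at room temperature.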
TSG101-PTAP inh: blocks PTAP/TSG101 interaction to inhibit HIV-1 budding; Fluorescence polarization, FITC-PTAP peptide / Tsg101 binding; Potency, µM (doses to about 115 µM), inactives show top-dose activity change, negative = inhibition, hits mostly inhibitors; 340,000 tested, under 10 active; AID 493005; active means well fitted inhibition curve with a large enough effect in the main read-out, with a control signal flat, not every such curve was filed as active; inconclusive means small, poorly fitted or top-dose-only effect, or effect the other way, or a change in a side signal; inactive means no such curve, though single readings can be large or run the other way; further: potency means the concentration at half of the fitted maximal effect; % of control where 0% means no effect
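Fluorescence polarization binding of Tsg101 binding domain (10 uM final) to FITC-labeled PTAP peptide (50 nM final) in HEPES pH 7.5 buffer with NaCl, Tween 20, EDTA, TCEP. Compounds added before peptide; binding 20 min at RT.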
uPA surface inh: blocks generation of uPA at the cell surface; cell surface uPA generation assay, qHTS; Potency, µM (top dose mostly 38.3 µM), for inactives: top-dose activity change, negative = inhibition, usual class: inhibitors; 0.31% of 330,000 active; active means well fitted inhibition curve with a large enough effect; inconclusive means small, poorly fitted or top-dose-only effect; inactive means no such curve, though single readings can be large or run the other way; tested in mouse RAW 264.7 cells; further: potency means the concentration at half of the fitted maximal effect; on the % scale 0 is the no-effect control and ±100 the full control effect; nearly all actives have a fitted effect of over 55% in size
* = called active by the depositor; ? = inconclusive; / = not tested or not shown; ! = not active in a repeat. Unless noted, the call rests on the fitted dose curve; in most records, active means well fitted curve in the direction sought with a large enough effect; inconclusive means small, poorly fitted or top-dose-only effect, or another doubt; inactive means no such curve, though single readings can be large; an effect the other way counts as inactive or inconclusive.

SMILES	TSHR antagonist	PLK1 PBD block	VDR inhibitor	TSG101-PTAP inh	uPA surface inh
COc1ccc2c(c1)O[C@@H](c1ccc3c(c1)OCO3)[C@H](OC(=O)N[C@H]1CCCc3ccccc31)C2=O	/	/	26%	/	/
Cc1ccc(S(=O)(=O)N2C[C@@H]3CCCC[C@@H]3[C@@H](C)[C@H]2c2cn(Cc3ccccc3)c3ncccc23)cc1	1	-8%	-20%	-6%	10µM*
CCOC(=O)C1=C(C)NC(=O)C(C(N)=O)C1c1ccccc1 (centres undefined)	4	0%	4%	-3%	0%
CCOc1cc(/C=N/O)ccc1OCc1ccc([N+](=O)[O-])cc1	-6	24µM*	?	-2%	0%
CCOC(=O)c1ccccc1NC(=O)c1sc2ncn(CC)c(=O)c2c1C	/	/	-2%	/	/
Cn1c2ccccc2c2c(C(=O)N3CCN(c4ccc(F)cc4)CC3)cn(C3CCCCC3)c(=O)c21	/	/	-6%	/	/
NS(=O)(=O)c1cccc(NC(=O)c2cccs2)c1	0	13µM*	25µM*	-5%	2%
COC(=O)c1c(NC(=O)c2cc(=O)c3cc(C)cc(C)c3o2)sc2c1CCC2	/	/	7%	/	/
Cc1cc(F)ccc1-c1cc(C(=O)NC(C)C)[nH]n1	/	0%	/	/	/
CCN(CC)S(=O)(=O)c1ccc(-c2csc(C)n2)cc1	1	9.5µM*	22µM*	-6%	-20%
CSc1nc(=S)c2[nH]c(=S)[nH]c2[nH]1	-5	2.7µM*	?	-11%	5%
C/C=C/CSc1nc2c(c(=O)[nH]c(=O)n2C)n1Cc1ccc(C)cc1	9	?	?	-5%	-9%
COc1cccc(CN(C)C(=O)c2[nH]c(C)c(C(C)=O)c2C)c1OC	-4	27µM*	?	0%	/
O=C(On1c(-c2ccccc2)nc2ccccc2c1=O)c1ccco1	/	17µM*	-24%	-11%	-7%
Cc1c(Br)c([N+](=O)[O-])nn1CCCC(=O)Nc1sc2c(c1C(N)=O)CCC(C)C2 (centres undefined)	15	-25%	-17%	-3%	1%
CCOC(=O)C1CCCN(C(=O)CSc2ccc(Br)cc2)C1 (centres undefined)	-2	24µM*	?	-4%	-2%
O=C(c1ccccc1F)N1CCN(c2cnn(-c3cccc(Cl)c3)c(=O)c2Cl)CC1	5	27µM*	-15%	0%	-6%
CCCOc1ccc(C(=O)CCN2CCN(C(=O)OCC)CC2)cc1	-26	15µM*	45µM*	2%	-5%
O=C(c1nn2c(C(F)(F)F)cc(-c3ccc(F)cc3)nc2c1Cl)N1CCOCC1	/	27µM*	-4%	0%	-7%
CC(C)C(=O)c1cn(CC(=O)NCc2ccc3c(c2)OCO3)c2ccccc12	1	24µM*	-23%	0%	2%
CCc1nnc(NC(=O)c2cc(-c3ccncc3)nc3ccccc23)s1	-12	-18%	0%	-4%	-1%
COc1ccccc1N1CCN(C(=O)CSc2ncnc3scc(-c4ccccc4)c23)CC1	-19	15µM*	?	6%	4%
CCOc1ccc(C(=O)Nc2ccc(CN3CCOCC3)cc2)cc1Br	4	30µM*	-10%	-1%	-2%
O=[N+]([O-])c1ccc(N/N=C/c2cccc(O)c2O)cc1	-21	27µM*	?	4%	-12%
CC(C)(C)c1ccc(S(=O)(=O)NCC(=O)Nc2sc3c(c2C(N)=O)CCCC3)cc1	-1	27µM*	-7%	-7%	7%
SMILES	TSHR antagonist	PLK1 PBD block	VDR inhibitor	TSG101-PTAP inh	uPA surface inh
CCCCN(C)CCCNC(=O)c1cc(=O)[nH]c2ccc(S(=O)(=O)N3CCCCC3)cc12	/	/	8%	/	/
Cc1ccc(S(=O)(=O)Oc2ccc(/C=C3/C(=N)N4C(=NC3=O)SN=C4S(C)(=O)=O)cc2)cc1	-7	21µM*	?	-8%	1%
Cc1ccc(C)c(NC(=O)Nc2cc3c(cc2N2CCCCC2)n(C)c(=O)n3C)c1	/	/	-6%	/	/
c1ccc(-c2cc(-c3ccccc3)on2)cc1	-11	13µM*	?	-8%	2%
COc1ccc(NC(=O)CCCS(=O)(=O)c2nc(-c3ccc(OC)c(OC)c3)cc(C(F)(F)F)n2)cc1OC	/	/	79µM*	/	/
Cc1ccc(NC(=O)C2CCCN(S(=O)(=O)c3cnc[nH]3)C2)c(Br)c1 (centres undefined)	5	24µM*!	?	-12%	5%
O=C(COc1ccc(Cl)cc1Cl)NC(=S)N1CCCc2ccccc21	4	27µM*	18%	-4%	-15%
CN1CCN(c2ccccc2NC(=O)c2ccc([N+](=O)[O-])o2)CC1	-5	-27%	8%	-4%	4.5µM*
O=S1(=O)CC(N2CCCC2)CN1Cc1cn(Cc2ccccc2)nn1 (centres undefined)	/	2%	/	/	/
Cc1ccc(CNC(=O)CS(=O)(=O)c2cccc3nsnc23)cc1	/	/	0%	/	/

Source: PubChem (National Center for Advancing Translational Sciences (NCATS))
